Most compounds without a hit are left out; they make up all but 2.6% or so of the library.
Luciferase inh = firefly luciferase inhibition | 72,000 tested, 2.2% active | Potency, µM (titrated, usually from 57.1 µM), most hits filed as inhibitors | purified firefly luciferase, luminescence, 8 min | P08659 | AID 411; further: nearly all actives have a fitted effect of over 40% in size
Target sequence (P08659 whole entry, looked up): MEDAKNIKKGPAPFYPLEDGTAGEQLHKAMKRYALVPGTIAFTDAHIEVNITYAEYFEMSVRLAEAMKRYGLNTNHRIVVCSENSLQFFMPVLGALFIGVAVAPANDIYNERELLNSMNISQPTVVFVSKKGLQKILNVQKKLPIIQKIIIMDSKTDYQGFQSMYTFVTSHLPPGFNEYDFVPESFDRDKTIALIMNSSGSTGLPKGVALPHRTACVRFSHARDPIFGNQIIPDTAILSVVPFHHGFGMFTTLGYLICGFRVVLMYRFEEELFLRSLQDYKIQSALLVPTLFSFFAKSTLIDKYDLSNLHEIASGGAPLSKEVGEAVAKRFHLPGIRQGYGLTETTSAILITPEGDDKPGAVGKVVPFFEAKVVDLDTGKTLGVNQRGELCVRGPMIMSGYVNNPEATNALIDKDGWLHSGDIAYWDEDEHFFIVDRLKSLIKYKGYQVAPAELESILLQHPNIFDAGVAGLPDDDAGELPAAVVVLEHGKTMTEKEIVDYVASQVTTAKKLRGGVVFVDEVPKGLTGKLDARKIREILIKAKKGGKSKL
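Luminescence read-out after 8 min at room temperature; enzyme reaction used luciferin plus 10 uM ATP (linear range) in imidazole buffer pH 7.2 with KCl, MgCl2, Tween 20 and BSA. Each sample was run as a titration.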
p53ts 39C tox = cytotoxicity in p53ts cells at nonpermissive temperature; H1299-p53A138V viability at 39C, ATP luminescence, 24 h; Potency, µM (doses to about 46.1 µM), actives largely listed as cytotoxic; 130,000 tested, 1.5% active; AID 902; further: nearly all actives have a fitted effect of over 55% in size
p53ts 32C kill = kills p53ts cells at the permissive temperature | 130,000 tested, 0.93% active | H1299-p53A138V at 32C, ATP luminescence viability, 24 h | Potency, µM (highest dose often 46.1 µM), hits mostly cytotoxic; further: nearly all actives have a fitted effect of over 55% in size
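ATP-content luminescence (ATPlite) read-out after 24 h compound exposure at 32C in H1299-p53A138V cells (600/well). Tested up to 46 uM. Normalized to DMSO (0%) and 100 uM tamoxifen (100% killing); Hill-fit AC50.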
Each line names hits and unclear results; the compound was inactive in the other large screens. The call rests on the fitted dose curve; in most records, active means well fitted curve in the direction sought with a large enough effect; inconclusive means small, poorly fitted or top-dose-only effect, or another doubt; inactive means no such curve, though single readings can be large; an effect the other way counts as inactive or inconclusive.

Cc1ccc(S(=O)(=O)c2c(O)cc(C)c(NS(=O)(=O)c3ccc(Cl)cc3)c2C)cc1	p53ts 39C tox inconclusive (no result: Luciferase inh)
Cc1nc2c(C(=O)NCc3ccccc3)cnn2c(C)c1Cc1ccc(F)cc1	p53ts 39C tox inconclusive (no result: Luciferase inh)
COc1cc(-c2cc(=O)c3c(O)c(OC)c(OC)c(OC)c3o2)cc(OC)c1OC	none (no result: Luciferase inh)
Cc1cnc(CNc2ncnc3ccc(-c4ccccc4C(F)(F)F)cc23)cn1	none
Cc1nnc2ccc(N3CCN(C(=O)c4ccccc4)CC3)nn12	none
O=C(Nc1cccc(Cl)c1)c1ccncc1	none
CN1CCN(CCCNN)CC1	none
CC1(C)Cc2nc3sc4c(SCC(=O)NCc5ccco5)ncnc4c3cc2CO1	Luciferase inh 5µM, p53ts 39C tox inconclusive, p53ts 32C kill inconclusive
O=C(NCCc1ccccc1)c1cnc2sc(N3CCCCCC3)nn2c1=O	none (no result: Luciferase inh)
O=C(Nc1ccc(NC(=O)c2ccco2)nc1)c1ccccn1	Luciferase inh 10µM, p53ts 39C tox 12.6µM, p53ts 32C kill 12.6µM
O=C1N=C(N2CCOCC2)S/C1=C1\C(=O)N(Cc2ccccc2)c2ccc(Br)cc21	none
CC(=O)N1CCN(c2ccc(NC(=O)c3ccc4c(c3)OCCO4)cc2)CC1	none
Cc1ccc(Cl)cc1NC(=O)CSc1nc2ccccc2c2nc(-c3ccccc3)nn12	none (no result: Luciferase inh)
Cc1ccc(Cn2c(CNS(=O)(=O)c3cccc([N+](=O)[O-])c3)nc3cccnc32)cc1	none (no result: Luciferase inh)
Cc1cccc(C(=O)N2CCc3cc(CNC(=O)c4ccc(Br)o4)ccc32)c1	none (no result: Luciferase inh)
CCc1ccc(-n2c(SCc3cccc(F)c3)nc3[nH]ncc3c2=O)cc1	p53ts 39C tox inconclusive (no result: Luciferase inh)
CCCC(=O)N(C)c1nnc(-c2ccc(OC)cc2)s1	Luciferase inh 16µM, p53ts 39C tox inconclusive, p53ts 32C kill inconclusive
CC(C)c1ccc(Cn2ccc3c4c(N)nc(NC5CC5)nc4ccc32)cc1	p53ts 39C tox 32µM, p53ts 32C kill inconclusive
COc1ccc(NS(=O)(=O)c2ccc3c(c2)CC(C)N3C(C)=O)c(OC)c1 (centres undefined)	none (no result: Luciferase inh, p53ts 39C tox)
Cc1ccc(-n2ncc3c(NCCCOC(C)C)ncnc32)c(C)c1	none (no result: p53ts 39C tox, p53ts 32C kill)
NC(=O)c1c(NC(=O)c2cc3ccccc3o2)sc2c1CCC2	Luciferase inh 3.2µM, p53ts 39C tox inconclusive, p53ts 32C kill inconclusive
Cc1ccc(-n2c(SCc3cccc(F)c3)nc3[nH]ncc3c2=O)cc1C	none (no result: Luciferase inh)
Cc1occc1C(=O)Nc1ccc2c(c1)OCCO2	Luciferase inh 20µM, p53ts 39C tox inconclusive, p53ts 32C kill inconclusive
Cc1cccc(NS(=O)(=O)c2ccc(Cl)c(C(=O)O)c2)c1	none (no result: Luciferase inh)
Cn1c(=O)oc2cc(S(=O)(=O)NC(CC(=O)O)c3cccc(Br)c3)ccc21 (centres undefined)	none (no result: Luciferase inh)
CC(=O)OC1C[C@]2(C)[C@@H](CC(O)C3[C@]4(C)CCC(O)C(C)[C@@H]4CC[C@]32C)/C1=C(/CCC=C(C)C)C(=O)O (some centres undefined)	none (no result: Luciferase inh)
COc1ccc(-c2csc3ncnc(Nc4ccc(OC)c(OC)c4)c23)cc1	none (no result: Luciferase inh)
CO/N=C(\C(=O)N[C@@H]1C(=O)N2C(C(=O)O)=C(CSc3nc(=O)c(O)nn3C)CS[C@@H]12)c1csc(N)n1	none
CC1CCN(C(=O)Cn2cc(SCC(=O)NCc3ccc(F)cc3)c3ccccc32)CC1	none (no result: Luciferase inh)
CCCn1c(NCc2cccc(OC)c2O)nc2ccccc21	none
O=S(=O)(NCC(Nc1ccc(Cl)cc1)c1ccccc1)c1ccccc1 (centres undefined)	p53ts 39C tox 22.4µM, p53ts 32C kill inconclusive (no result: Luciferase inh)
Cc1ccc(NC(=O)CCC(=O)N2Cc3ccccc3Oc3ncccc32)cc1	none (no result: Luciferase inh)
O=C(Nc1nc(-c2ccc3c(c2)OCO3)cs1)C1CC1	Luciferase inh 13µM
O=C(Nc1ccc(NC(=O)C2CC2)nc1)c1ccccn1	Luciferase inh 20µM, p53ts 39C tox 6.31µM, p53ts 32C kill 12.6µM
Cc1ncoc1C(=O)Nc1ccc2c(c1)OCCO2	Luciferase inh 20µM, p53ts 39C tox inconclusive, p53ts 32C kill inconclusive
CN1CCN(c2ncc3c(n2)CCN(Cc2ccccc2Cl)C3)CC1	p53ts 39C tox inconclusive (no result: Luciferase inh)
Clc1ccc2c(c1)C1OCCC1C(c1ccco1)N2 (centres undefined)	Luciferase inh 16µM, p53ts 39C tox 10µM, p53ts 32C kill 7.9µM
COc1cccc(CNC(=O)c2ccc(NC(=O)N3CCCCc4ccccc43)cc2)c1OC	none (no result: Luciferase inh)
Cc1ccnc(NS(=O)(=O)c2ccc(NC(=O)C(C)(C)Oc3ccc(Cl)cc3)cc2)n1	none (no result: Luciferase inh)
CS(=O)(=O)c1ccc2nc(NC(=O)c3ccco3)sc2c1	Luciferase inh 3.98µM, p53ts 39C tox 12.6µM, p53ts 32C kill 12.6µM
Cc1ccc(-c2cc(-c3ccccc3)no2)c(O)c1	p53ts 39C tox 5µM (no result: Luciferase inh, p53ts 32C kill)
Cc1ccc(/C=N/c2sc3c(c2C#N)CCCCC3)o1	none
CC(=O)c1cccc(NC(=O)c2cc(-c3ccc(F)cc3)on2)c1	none
Cc1ccc2c(c1)[C@H]1OCC[C@H]1[C@@H](c1ccncc1)N2	none
